PKA-R2B act: activates the human PKA-R2B holoenzyme complex; P22694+P31323; PKA-R2B holoenzyme dissociation, Cy5-IP20 fluorescence polarization; R2B truncated from residue 108, S112A mutant; 0% DMSO only, 100% 113 µM cGMP; activation, % at 11.4 µM; hit rate 0.079% among 340,000;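 active = activation above a cutoff set at the mean over all compounds plus 3 SD, cut at about 18% in these data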;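 note: higher means more holoenzyme dissociation and a rise in polarization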
Neddyl block: blocks human cullin neddylation; P61081+Q13564; TR-FRET cullin neddylation, biochemical; calls only at 25 µM; hit rate 0.58% among 360,000; AID 651699; in the data active = inhibition above about 36%
Target sequence (P61081 whole entry, looked up): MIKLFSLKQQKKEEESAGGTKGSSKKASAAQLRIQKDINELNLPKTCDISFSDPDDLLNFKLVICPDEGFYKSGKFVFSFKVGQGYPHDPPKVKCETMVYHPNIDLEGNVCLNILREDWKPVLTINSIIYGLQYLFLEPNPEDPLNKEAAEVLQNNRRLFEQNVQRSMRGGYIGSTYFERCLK
Target sequence (Q13564 whole entry, looked up): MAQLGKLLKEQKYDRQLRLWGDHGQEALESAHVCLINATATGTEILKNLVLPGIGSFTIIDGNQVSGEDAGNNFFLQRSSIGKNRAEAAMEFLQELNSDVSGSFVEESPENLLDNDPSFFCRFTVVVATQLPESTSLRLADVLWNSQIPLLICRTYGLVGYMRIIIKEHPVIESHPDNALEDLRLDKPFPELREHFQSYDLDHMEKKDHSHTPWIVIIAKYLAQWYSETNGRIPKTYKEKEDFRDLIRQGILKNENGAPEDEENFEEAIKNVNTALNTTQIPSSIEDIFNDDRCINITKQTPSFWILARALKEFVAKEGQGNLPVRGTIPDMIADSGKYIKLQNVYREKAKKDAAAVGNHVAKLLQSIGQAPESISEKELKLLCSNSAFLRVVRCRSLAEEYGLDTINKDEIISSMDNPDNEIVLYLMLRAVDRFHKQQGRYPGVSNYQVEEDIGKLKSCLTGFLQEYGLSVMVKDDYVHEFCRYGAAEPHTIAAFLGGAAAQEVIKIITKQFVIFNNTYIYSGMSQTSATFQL
PolyA inhibitor: inhibitors of polyadenylation in S. cerevisiae; S. cerevisiae SKY197-pL101 polyadenylation reporter, beta-gal luminescence; efflux-impaired pdr1/pdr3 knockout yeast; score 100 = 6 SD above DMSO; activity score, % at 12 µM; hit rate 0.02% among 300,000; AID 1875;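 active = lowest replicate activity score at least 50, where 100 means six control SD above control mean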;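 note: yeast exposed to compound for 9 h at 30 °C; higher score means more reporter readthrough which indicates perturbed polyadenylation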
PKA-R1A activ: activators of PKA-R1A complex | P00514+P68181 | PKA-R1A dissociation, Cy5-IP20 fluorescence polarization; scaled: DMSO 0%, 113 µM cGMP 100% | activation, % at 11.4 µM | hit rate 0.083% among 340,000 | AID 504707;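 active = percent activation above the mean of all tested compounds plus 3 SD, cut at about 19% in these data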;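 note: higher means more PKAc released from R1A so a rise in polarization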
Neddyl conf: cullin neddylation inhibition, confirmation; TR-FRET cullin neddylation biochemical assay; calls only at 25 µM; hit rate 13% among 1,800; shares compounds with Neddyl block; in the data active = inhibition above about 40%;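 note: neddylation substrate is the cullin 1 ring ligase complex with SKP2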
Each line names hits and unclear results; the compound was inactive in the other large screens (follow-up assays come after a bar, where shown). Sampled rows, rich in hits. Any-hit rate of the full collection: about 0.72%.

CCCC(C(=O)NC(C)(C)C)N(CC1CCCO1)C(=O)c1snc(C(N)=O)c1N (stereo not given)	none
CCOc1ccccc1NC(=O)C(OC(=O)c1ccc(O)cc1)c1ccccc1 (stereo not given)	none
Cc1cccc(N(C(=O)c2snc(C(N)=O)c2N)C(C(=O)NCC2CCCO2)c2cccs2)c1 (stereo not given)	Neddyl block active | Neddyl conf inactive
O=c1cc(-c2ccccc2)c2ccc(O)c(CN3CCCCC3)c2o1	Neddyl block active | Neddyl conf inactive
Cc1ccc(-c2csc3nc(CSc4nnc(-c5ccc(Cl)cc5)n4C)[nH]c(=O)c23)cc1	none
O=C(N/N=C/c1ccccc1O)C1(O)c2ccccc2-c2ccccc21	Neddyl block active | Neddyl conf inactive
COc1ccc(CSCC(=O)N/N=C/c2ccccc2O)cc1	Neddyl block active | Neddyl conf inactive
CNC(=O)NNC(=O)c1nc(-c2ccccc2)c(C)o1	none (no result: PKA-R2B act, PKA-R1A activ)
COc1cccc(N(C(=O)c2snc(C(N)=O)c2N)C(C(=O)NCC2CCCO2)c2ccc(F)cc2)c1 (stereo not given)	Neddyl block active | Neddyl conf inactive
COc1ccc(S(=O)(=O)Nc2ccccc2C(=O)NCc2cccnc2)cc1C	Neddyl block active
COc1ccc(S(=O)(=O)N(C(C)=O)c2ccc(OC(C)=O)c3ccccc23)cc1[N+](=O)[O-]	none
COc1ccc(C(c2c(NC(=O)c3ccccc3)sc(C)c2C)N2CCN(CCO)CC2)cc1 (stereo not given)	none
O=C(c1ccco1)N1N=C(c2cccs2)CC1c1ccccc1O (stereo not given)	Neddyl block active
COc1ccc(C(=O)Nc2cccc3c2CCCC3)c(OC)c1	none (no result: PKA-R2B act, PKA-R1A activ)
COc1ccc(OC)c(/C=C/C(=O)N(C)CC(=O)Nc2ccc(N3CCOCC3)cc2)c1	Neddyl block active (not shown: PolyA inhibitor)
Cc1cccc2nc3ccccc3cc12	Neddyl block active
O=C(Cn1cc(C(=O)C(=O)N2CCOCC2)c2ccccc21)Nc1cccc(C(F)(F)F)c1	none (no result: PolyA inhibitor)
CN1CCc2c(sc3nc(SCC(=O)N4CCOCC4)nc(N)c23)C1	Neddyl block active | Neddyl conf inactive
Cc1ccc(F)c([C@H]2[C@@H]3C=CCC[C@@]3(C)C(=O)N2Cc2ccccc2)c1	none
COc1ccc(C(c2c(NC(=O)c3ccco3)sc(C)c2C)N2CCOCC2)cc1 (stereo not given)	Neddyl block active (not shown: PolyA inhibitor)
COc1ccc(NC(=O)CN(C)C(=O)/C=C/c2cn(-c3ccccc3)nc2-c2cccs2)cc1	Neddyl block active | Neddyl conf inactive
COc1ccc(/C=C2\CCCC3C2=NN(C(=O)CSc2ncn[nH]2)C3c2ccc(OC)cc2)cc1 (stereo not given)	Neddyl block active
Cc1cc(F)ccc1S(=O)(=O)Nc1ccccc1C(=O)NC1CCN(Cc2ccccc2)CC1	Neddyl block active (no result: PolyA inhibitor) | Neddyl conf active
O=C(CSC1=NCCS1)N1CCCCCC1	none
O=C(NCc1cccnc1)c1ccccc1NS(=O)(=O)c1ccc(Br)cc1	none (no result: PolyA inhibitor)
Cc1cc(F)ccc1S(=O)(=O)Nc1ccccc1C(=O)NCc1cccnc1	Neddyl block active | Neddyl conf inactive
Nc1c(Cl)cc(Cl)cc1C(=O)OCC(=O)N1CCCC1	none (not shown: Neddyl block)
Cc1cccc(/C=N/NC(=O)c2ccccc2OCc2cccc(Br)c2)n1	none
CC1=CN(S(=O)(=O)c2ccc(C)cc2)C[C@@H]2[C@H]3CC[C@H](C3)[C@H]12	none (no result: PolyA inhibitor)
Cc1cc(C)n(-c2ccc3nnc(C)n3n2)n1	Neddyl block active | Neddyl conf inactive
CCn1nc(NC(=O)c2cccnc2)c2cc3ccccc3nc21	Neddyl block active | Neddyl conf inactive
CCCC(C(=O)NC1CCCC1)N(CC1CCCO1)C(=O)c1snc(C(N)=O)c1N (stereo not given)	Neddyl block active | Neddyl conf inactive
CC(=O)Nc1ccc(NC(=O)CCNS(=O)(=O)c2cccc3nsnc23)cc1	none
CCCN(C)C[C@H]1Oc2ncc(Br)cc2C(=O)N([C@@H](C)CO)C[C@@H]1C	none (no result: PolyA inhibitor)
CCc1c(C)n2nc(C)cc2[nH]c1=O	Neddyl block active | Neddyl conf active
COC(=O)c1c[nH]n2c(=O)c(C(C)C)c(C)nc12	none
CN1C(=O)N(CC(=O)N2CCN(c3ncccn3)CC2)C(=O)C12CCCCC2	none (no result: PolyA inhibitor)
Nc1c(Cl)cc(Cl)cc1C(=O)OCC(=O)N1CCCC1=O	Neddyl block active | Neddyl conf inactive
COc1ccc(NC(=O)CN(C)C(=O)/C=C/c2cn(-c3ccccc3)nc2-c2ccc(C)cc2)cc1	none
CCC(=O)N1CCc2cc(S(=O)(=O)NCCC(=O)NC3CCCCCC3)ccc21	none
COCCn1c(C)cc(/C=C(\C#N)C(=O)OC(C)C(=O)Nc2ccc(NC(C)=O)cc2)c1C (stereo not given)	Neddyl block active | Neddyl conf inactive
CCn1nc(NC(=O)C(C)C)c2cc3ccc(C)cc3nc21	Neddyl block active | Neddyl conf inactive
Cc1ccccc1C(=O)N1CCC(C(=O)NCCc2ccc(S(N)(=O)=O)cc2)CC1	none
CC1CCN(C(=O)CSc2nc(N)c3c4c(sc3n2)CN(C)CC4)CC1	none
COC(=O)N/N=C/c1ccc(OC(=O)/C=C/c2ccco2)cc1	Neddyl block active (no result: PKA-R2B act, PKA-R1A activ) | Neddyl conf inactive
CS(=O)(=O)Nc1ccc(C2=NN(C(=O)c3ccco3)C(c3ccccc3)C2)cc1 (stereo not given)	Neddyl block active | Neddyl conf inactive
Cc1cnc(NC(=O)CC2CCCC2)s1	none
CCOC(=O)C1=C(CS(=O)(=O)c2ccc(C)cc2)NC(=O)NC1c1cc(OC)c(O)c(OC)c1 (stereo not given)	none
Cc1cc(C)c(C#N)c(SCC(=O)Nc2nonc2N)n1	none
CCc1ccccc1N(C(=O)c1snc(C(N)=O)c1N)C(C(=O)NCC1CCCO1)c1ccc(OC)c(OC)c1 (stereo not given)	none (not shown: Neddyl block)
COc1ccc(C(C(=O)NCC2CCCO2)N(C(=O)c2snc(C(N)=O)c2N)c2ccccc2)cc1OC (stereo not given)	Neddyl block active | Neddyl conf active
COc1cccc(C(c2c(NC(=O)c3ccccc3)sc(C)c2C)N2CCN(C)CC2)c1 (stereo not given)	Neddyl block active | Neddyl conf inactive
COc1ccc(O)c(/C=N/NC(=O)CN2CCS(=O)(=O)CC2)c1	Neddyl block active | Neddyl conf inactive
COc1ccccc1-c1nnc(N)s1	Neddyl block active | Neddyl conf inactive
Cc1ccccc1N1CCN(S(=O)(=O)CC23CCC(CC2=O)C3(C)C)CC1 (stereo not given)	none
Cc1ccc(-c2csc(NC(=O)c3ccc4c(=O)n5c(nc4c3)CCCCC5)n2)cc1	none
O=C(COc1ccc(Cl)cc1Cl)N/N=C/c1ccc[nH]1	none
COc1cccc(C2CC(c3cccs3)=NN2C(=O)c2ccco2)c1O (stereo not given)	none
Cc1ccc(C)c(N(C(=O)c2snc(C(N)=O)c2N)C(C(=O)NCC2CCCO2)c2cccs2)c1 (stereo not given)	none (not shown: Neddyl block)

From PubChem BioAssay
